This note sets out measurements from PubChem BioAssay AID1347421 (Sanford-Burnham Center for Chemical Genomics, 2020).

In all, about 1,500 compounds were measured (“activity”: median about 2, lowest 2% from about -18 on). For the sample, the lowest values were picked, then their nearest neighbours and some compounds at random. Active and inactive are the calls of the source.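 How the source made its calls: active means inhibition of at least 40% at 10 µM; inconclusive means no clear call, values can overlap the other calls; inactive means the rest.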

For the assay, the target named is Sulfhydryl oxidase 1 (Homo sapiens) (UniProt O00391). Nature of the assay: human QSOX1 sulfhydryl oxidase inhibition – biochemical, ROS-Glo luminescence, single concentration, confirmation (AID 1347421).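 Further: 0% = DMSO wells with enzyme and 100% = wells lacking QSOX1 enzyme.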 Conditions: recombinant hQSOX1, RNase A substrate, ROS-Glo H2O2 luminescence; at 10 µM.
Sequence of Sulfhydryl oxidase 1 (Homo sapiens) (O00391 whole entry, looked up): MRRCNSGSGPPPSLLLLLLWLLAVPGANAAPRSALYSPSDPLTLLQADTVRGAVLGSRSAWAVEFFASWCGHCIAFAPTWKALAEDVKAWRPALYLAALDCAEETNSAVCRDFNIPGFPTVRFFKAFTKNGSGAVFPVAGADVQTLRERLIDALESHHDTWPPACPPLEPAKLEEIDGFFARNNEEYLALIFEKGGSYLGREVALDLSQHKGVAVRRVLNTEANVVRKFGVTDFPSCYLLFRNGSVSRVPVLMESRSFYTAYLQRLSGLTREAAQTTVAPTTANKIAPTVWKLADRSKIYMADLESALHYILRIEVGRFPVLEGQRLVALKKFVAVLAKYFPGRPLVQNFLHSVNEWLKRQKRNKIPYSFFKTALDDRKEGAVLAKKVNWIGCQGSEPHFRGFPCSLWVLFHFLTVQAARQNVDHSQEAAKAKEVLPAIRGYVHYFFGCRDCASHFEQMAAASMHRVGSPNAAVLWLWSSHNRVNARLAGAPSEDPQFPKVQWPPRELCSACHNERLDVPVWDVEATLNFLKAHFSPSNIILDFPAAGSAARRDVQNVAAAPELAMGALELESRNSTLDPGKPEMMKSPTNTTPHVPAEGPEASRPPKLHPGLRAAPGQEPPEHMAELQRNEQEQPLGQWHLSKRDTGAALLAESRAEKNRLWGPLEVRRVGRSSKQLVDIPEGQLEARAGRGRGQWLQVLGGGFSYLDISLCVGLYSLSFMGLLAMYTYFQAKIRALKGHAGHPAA
Turning to `OC(COc1ccccc1CNCCc1cnccn1)CN1CCSCC1` (stereo unspecified), the activity stood at 7.9%.

On to `CCN(CC)C(=O)C1CCCN(Cc2nc(-c3ccc(Cl)cc3)oc2C)C1` (stereo unspecified), for which the activity is 4.3%.

As for `Cc1cc(N2CCN(C(=O)c3cn(Cc4ccccc4F)nn3)CC2)cc(C)n1`, the activity was determined as 2.1%.

Take `CSc1ncc(Cl)c(C(=O)Nc2ccc(Br)cc2)n1`: the activity is -12.9% (inactive).

As to `NC(=O)C1(N2CCCCC2)CCN(C(=O)C2CCC(=O)N(C3CCCC3)C2)CC1` (stereo unspecified), the activity came out at 5.6%.

On to `COCCN1CCC(CN(Cc2ccncc2)Cc2csc(C(C)=O)c2)CC1`, for which the activity was -7.9% (inactive).

For `O=C(c1cc(S(=O)(=O)N2CCOCC2)c(Cl)cc1Cl)N1CCSCC1`, the activity was -18.4% (inactive).

Take `CN(CCc1ccccn1)[C@@H]1CCN(Cc2ccc(C#CCO)s2)C[C@H]1O`: the activity worked out at 4.2%.

Take `CCC1=[C+]c2c(nc(C)nc2N2CCOCC2)S1`: the activity was -20.3% (inactive).

On to `CC(C)Oc1ccc(NC(=O)CCN2C(=O)c3ccccc3C2=O)cc1`, for which the activity is 0.6%.

Take `O=C(CCc1ccsc1)N1CCOC(Cc2ccccc2Cl)C1` (stereo unspecified): the activity worked out at 20.5%.

For `COc1cccc(CC2CN(C3CCSCC3)CCO2)c1` (stereo unspecified), the activity was found to be 10.9%.

As for `CCOC(=O)c1cccc(CSc2n[nH]c(N)n2)c1`, the activity was -1.9% (inactive).

With `CCOc1ccc(Cl)cc1S(=O)(=O)NC(C)C`, the activity turned out to be 3.5%.

As to `COc1ccc(N2CCN(C3CCCN(Cc4nc5ccccc5nc4C)C3)CC2)cc1` (stereo unspecified), the activity turned out to be 7.9%.

In the case of `Cc1ccc(S(=O)(=O)N2CCC(C(=O)N3CCN(c4ccccn4)CC3)CC2)cc1`, the activity is -18.7% (inactive).

Consider `Fc1ccccc1-c1noc2c1CN(Cc1ccc3c(c1)OCCO3)CC2`, for which the activity was -4.5% (inactive).

Take `Cc1nc(CC(=O)N2CCCC(CCC(=O)N3CCN(c4ccccn4)CC3)C2)cs1` (stereo unspecified): the activity is -2.5% (inactive).

Turning to `CC(C)C(=O)N1CCN(c2ccc(NC(=O)c3ccccn3)cc2)CC1`, the activity worked out at 7.7%.

For `CN(Cc1cccs1)C(=O)c1ccc(OC2CCN(S(C)(=O)=O)CC2)c(Cl)c1`, the activity worked out at 12.2%.

On to `O=C(Nc1cccc(-n2cnnn2)c1)C1CCCN1CCCC(F)(F)F` (stereo unspecified), for which the activity is -2.9% (inactive).

Take `Cc1cccc(S(=O)(=O)NCC2CCN(c3cnn(C)c(=O)c3)C2)c1` (stereo unspecified): the activity came to 5.8%.

`CCN(CC)C(=O)N(CC)Cc1ccccc1`: the activity was -0.2% (inactive).

Turning to `CCOC(=O)N1CCC(N2CCOC(CC3CCCCC3)C2)CC1` (stereo unspecified), the activity was 6.1%.

Turning to `CCN1CCN(c2ncc3c(n2)CC(c2ccc(OC)c(OC)c2)CC3=O)CC1` (stereo unspecified), the activity is -19% (inactive).

On to `NC(=O)COc1ccc(S(=O)(=O)N2CCOCC2)cc1`, for which the activity is -13.3% (inactive).

Regarding `Cc1cc(Br)c(S(=O)(=O)NCc2ccncc2)cc1C`, the activity was 3.4%.

With `Cc1noc(C)c1CC(=O)N1CCCC(CCC(=O)N(C)CCc2ccccn2)C1` (stereo unspecified), the activity amounted to 5.3%.

With `COc1ccccc1Oc1ncccc1CNCC1CCOC1` (stereo unspecified), the activity stood at 2.6%.

In the case of `CC(C)Oc1cccc(NC(=O)Nc2ccccc2)c1`, the activity was determined as 6.3%.

Take `COc1ccc(C(C)(C)NC(=O)C2CCC(=O)N(Cc3ccccc3F)C2)cc1OC` (stereo unspecified): the activity is -0.6% (inactive).

Turning to `O=C(Nc1n[nH]c(C2CCCCC2)n1)N1CCOC2(CCCC2)C1`, the activity came to 1%.

As for `c1ccc(-c2noc(CN3CCN(Cc4ccc5c(c4)OCO5)CC3)n2)cc1`, the activity is 7.5%.

Turning to `O=C(Nc1ccc2c(c1)OCCO2)c1ccc(=O)[nH]n1`, the activity is -1.3% (inactive).

In the case of `CS(=O)(=O)c1cccc(S(=O)(=O)NC2CCCC2)c1`, the activity worked out at 7%.

`COc1cccc(CN2CCCC3(CCN(Cc4ccccn4)C3)C2)c1OC` (stereo unspecified): the activity was 7.4%.

As to `COc1cc(C)nc(NC(=O)Nc2cccc(Cl)c2)n1`, the activity is -2.3% (inactive).

For the compound `Cc1ccc(S(=O)(=O)NC2CCCCC2)cc1C(N)=O`, the activity is -20.3% (inactive).

As to `Cc1cnc(C)c(N2C[C@H]3OC(=O)N(C4CCCC4)[C@H]3C2)n1`, the activity came to 7.1%.

On to `C=CCn1cc(CNC2CC(=O)N(Cc3cccc(F)c3)C2)c(C)n1` (stereo unspecified), for which the activity is -1.3% (inactive).

In the case of `CS(=O)(=O)c1ncc(CO)n1Cc1ccccc1`, the activity was -4.5% (inactive).

As for `O=C(CCN1CCCO1)N1CCCC(N2CCN(c3cccc(C(F)(F)F)c3)CC2)C1` (stereo unspecified), the activity is -0.1% (inactive).

`O=C(Cn1ccnc1)N(CC1CCN(C2Cc3ccccc3C2)CC1)CC1CCCO1` (stereo unspecified): the activity was 7.8%.

In the case of `COc1ccc(S(=O)(=O)N2CCCC(C(=O)NC3CC3)C2)cc1OC` (stereo unspecified), the activity is -18.9% (inactive).

As for `CCC1=[C+]c2c(NCc3cccnc3)nc(C)nc2S1`, the activity was -5.8% (inactive).

As for `O=C(NCC(O)CO)c1ccc(OC2CCN(CCc3ccccc3)CC2)cc1` (stereo unspecified), the activity was -0.6% (inactive).

Take `CCN(CC)C(=O)NCc1ccc2c(c1)OCO2`: the activity was -18.4% (inactive).

`CN(CCOc1ccccc1)Cc1nc(-c2ccccn2)no1`: the activity was determined as 3.2%.

Regarding `CC(=O)n1nc(NCc2ccccc2)nc1NCc1ccccc1`, the activity was -22% (inactive).

With `COc1ccc(CNCCn2cccn2)c(OCC(O)CN2CCCC2)c1` (stereo unspecified), the activity was 1.2%.

Take `CC(NC(=O)CSc1nc(O)cc(=O)[nH]1)c1ccccc1` (stereo unspecified): the activity was -17.8% (inactive).

On to `O=C(NCCCOc1cccnc1)C1CCC(=O)N(CCCc2ccccc2)C1` (stereo unspecified), for which the activity stood at 12.4%.

With `c1ccc(CCCc2nn3c(-c4cccnc4)nnc3s2)cc1`, the activity stood at 3%.

For the compound `CC(C)Oc1cccc(C(=O)Nc2ccc3[nH]c(=O)[nH]c3c2)c1`, the activity is 5.2%.

For `NCc1ccccc1SC1=[C+]C=C[C+]=C1CN1CCOCC1`, the activity was -11.3% (inactive).

In the case of `CC(C)Oc1cccc(NC(=O)c2ccccc2Cl)c1`, the activity is -28.9% (inactive).
